About 410 (8.5%) of roughly 4,800 compounds showed an effect of 50% or more. The list comes from a sample in which strong results are over-represented; it also holds similar structures and randomly drawn compounds.
System: Plasmodium falciparum
Assay: Confirmatory screen in NF54 pLDH assay, in single point, at 2uM, 72h
Type: functional, Erythrocyte
Settings: timepoint 72 hour

Row | SMILES | % Inhibition [%]
1 | CCCNC(=O)C[C@H](C)CC(=O)NCCc1ccc(OC)c(OC)c1 | 14
2 | OCC#Cc1ncc(C(F)(F)F)cc1Cl | -19
3 | CC(C)[C@@H]1CC[C@H](C)C[C@H]1OC(=O)Cn1cc(-c2ccc(Cl)cc2)[n+]2c1CCC2 | 75
4 | CCN(CC)c1ccc(NS(=O)(=O)c2cc(S(=O)(=O)c3ccc(Cl)c(S(=O)(=O)Nc4ccc(N(CC)CC)cc4)c3)ccc2Cl)cc1 | 5
5 | Oc1ccc(-n2c(-c3ccccc3)ccc2-c2ccccc2)cc1 | 12
6 | CC(=O)NCC(=O)N(Cc1ccco1)C1(C(=O)NC2CCCCC2)CCCCC1 | 8
7 | COC[C@H]1[C@H](NC(=O)c2ncc(F)cc2F)[C@H]2CCO[C@H]21 | -17
8 | Cc1cnc(CC[C@H]2CCCN2C(=O)CCn2ccnc2)n1C | 7
9 | Cc1ccc(NC(=O)c2c(C)nc3sc(C(=O)NCc4ccccc4)c(N)c3c2-c2cccs2)c(C)c1 | 11
10 | Cc1nn(C)c(NC(=O)Nc2cccc(Cl)c2)c1C1=CCCCC1 | -9
11 | Cc1ccc2nc(O)c3nnc(C)n3c2c1 | 15
12 | CC(C)c1ccc(-c2nc(CN3CCCCC3)cc(CN3CCCCC3)c2O)cc1 | 95
13 | CN(C)C(=O)NCC1(NC(=O)N(C)C)CCC1 | 5
14 | CCOC(=O)[C@@H](NC(=O)Nc1ccccc1C(F)(F)F)C(F)(F)F | 11
15 | Cc1cc(CCC(=O)Nc2nnn[nH]2)ccc1Br | 10
16 | Cc1ccc(-n2c(=O)c3sccc3n(CC(=O)NCc3ccc(F)cc3F)c2=O)cc1C | -20
17 | CC(C)CC[C@@H](CCNC1CCN(C)CC1)c1ccc(Cl)cc1 | 83
18 | COc1ccc2c(c1)CN(C(=O)C1CC3CCC1C3)CC2 (configuration not stated) | 11
19 | O=C(Cc1c[nH]c2ccccc12)NC1(C(=O)NC2CCCC2)CCCCC1 | 8
20 | CCC(C)(C)C(=O)N1CCC[C@@H]1CCc1ncc(C)n1C(C)C | 14
21 | COc1cccc(CNCCCn2ccnc2)c1OCc1ccc(F)cc1 | 10
22 | COc1ccnc(NCc2ccc(N3CCOCC3)cc2)n1 | 10
23 | CC(C)(NC(=O)CC1(O)CCCCC1)C(=O)Nc1ccccc1 | 5
24 | CCCn1c(C)cnc1C1CN(S(=O)(=O)c2cc(Cl)ccc2Cl)C1 | 6
25 | CC(Oc1ccc2c(c1)C(c1ccccc1)N(Cc1ccccc1F)CC2)C(=O)NC1CC1 (configuration not stated) | 50
26 | Cc1ccc(NC(=O)c2c(Cl)cccc2Cl)c2c1CC(C)(C)O2 | -21

Row | SMILES | % Inhibition [%]
27 | Cc1cc(C)cc(-c2cc3nc(C)cc(N4CCC(C(=O)NCc5cccc(F)c5)CC4)n3n2)c1 | 67
28 | O=C(NC[C@H]1CCCO1)c1cc(C(=O)C2CC2)c[nH]1 | -8
29 | COc1ccc(CC(=N)Nc2cc3cc(OC)c(OC)cc3c(Cc3ccc(OC)c(OC)c3)n2)cc1OC | 89
30 | COC1(CNC(=O)C[C@H](O)c2ccccc2)CCC1 | -2
31 | O=C1c2cc3ccccc3c(-c3ccccc3)c2C(=O)N1c1ccccc1 | -16
32 | COC(=O)c1ccc(Nc2nc(C)c3nc(C)n(-c4ccc(C(=O)OC)cc4)c3n2)cc1 | 3
33 | CNCCc1c(-c2ccccc2)[nH]n(-c2ccccc2)c1=O | 69
34 | Clc1cccc(N2CCN(Cc3ccc(OC4CCNCC4)cc3)CC2)c1 | 14
35 | COc1ccc(C(=O)N(C(=O)c2ccc(OC)cc2)c2c3c(nc4ccccc24)CCCC3)cc1 | 61
36 | Cn1cc(NC(=O)Nc2cccc(OCC(F)F)n2)cn1 | -7
37 | Cc1noc(-c2csc(-c3c[nH]cn3)n2)n1 | -1
38 | CCN(C[C@H](C)C#N)C(=O)C(=O)Nc1ccc(F)cc1Cl | 13
39 | CC1CC(c2ccccc2)CCN1C(=O)c1cc(C2CC2)on1 (configuration not stated) | 6
40 | Cc1cc(=O)[nH]c(-n2nc(C3CC3)cc2NC(=O)C(c2ccccc2)c2ccccc2)n1 | 87
41 | CN(C)Cc1ccc(NC(=O)c2cc(F)cc3c(=O)c4cc(F)ccc4[nH]c23)cc1 | 95
42 | Nc1nc(N2CCN(c3ccc(F)c(Cl)c3)CC2)cc([C@H]2C[C@@H](N)C2)n1 | 34
43 | CC[C@H](O)CCNC(=O)Nc1ncc(CC(C)C)s1 | 2
44 | COc1cccc(S(=O)(=O)N(C)[C@H]2CCc3n[nH]c(=O)n3CC2)c1 | 1
45 | O=C(CN1CCC[C@H]1C1CCCC1)NCC1CCCCC1 | 61
46 | COc1ccc(C)cc1NC(=O)[C@H]1CCCN(c2cn[nH]c(=O)c2)C1 | -8
47 | COc1ccc(-c2cc(C(=O)NC3CCN(C(C)C)CC3)c3ccccc3n2)cc1OC | -18
48 | COc1ccc(Nc2nc(C(=O)Nc3ncc(C)s3)cs2)cc1OC | 13
49 | COC(=O)c1ccccc1NC(=O)NCCn1nnc2cc(S(=O)(=O)N(C)C)ccc21 | 32
50 | Cc1cc(=O)[nH]c(N2CCCCCC2)n1 | 8
51 | O=C1[C@H](c2cccnc2)N(CCCc2ccccc2)C(=O)CN1c1ccccc1 | -15
52 | Cc1ccc(C(=O)N2CCCC23CCC3)nn1 | -9

Row | SMILES | % Inhibition [%]
53 | COc1ccc(-c2cc3ncc(C(=O)c4cc(Cl)ccc4O)cn3n2)cc1 | 78
54 | C[C@H]1CCCN(S(=O)(=O)NCC(=O)Nc2ccccn2)C1 | -14
55 | Cc1ccc(S(=O)(=O)Nc2c(S(=O)(=O)c3ccccc3)c3nc4ccccc4nc3n2CCc2ccccc2)cc1 | 100
56 | Cc1ccc(-c2nn3c([C@H]4CCCN(C)C4)nnc3s2)cc1C | -8
57 | O=S(=O)(c1ccc(Cl)cc1)N1CCC(c2cc(-c3cccc(C(F)(F)F)c3)[nH]n2)CC1 | 0
58 | CN(C)c1ccc(-c2nc(C(F)(F)F)cc(C(F)(F)C(F)(F)F)n2)cc1 | 5
59 | Cc1ccc(S(=O)(=O)N2CCN(C(=O)c3cc(C4CC4)nc4c3c(C)nn4C(C)C)CC2)cc1 | 13
60 | COc1ccc(CNC(=O)c2sc(Nc3ccc(C)cc3C)nc2C)c(OC)c1 | -2
61 | Cc1ccc(S(=O)(=O)Nc2c(S(=O)(=O)c3ccc(C)cc3)c3nc4ccccc4nc3n2CCC(C)C)cc1 | 100
62 | Cc1ccc(/C=C(\C(=O)NC[C@H]2CCCO2)n2ccccc2=O)cc1 | 12
63 | C[C@@]1(C(=O)NCc2ccccc2)Cn2nc(-c3ccccc3)cc2C(=O)N1c1ccc2c(c1)OCCO2 | 36
64 | Cc1cc(Br)ccc1CNC(=O)CN1CCCCC1=O | 13
65 | CC[C@H]1CN2C=NC(N3CCN(C(=O)Nc4cc(F)cc(F)c4)CC3)=CC2=N1 | 46
66 | CC(=O)Nc1cccc(C#CCN2CCN(c3ccc(F)cc3)CC2)c1 | 13
67 | Cc1cc(C)cc(-c2cc3nc(C)cc(N4CCC(C(=O)Nc5ccc(C)c(Cl)c5)CC4)n3n2)c1 | -12
68 | Cc1cc(NC(=O)NC(C)C)c2[nH]c(C(=O)N3CCOCC3)c(-c3ccccc3)c2c1 | 9
69 | CCN(CC)c1nc(-c2ccccc2)c(C#N)c(N)c1C#N | 12
70 | O=C(C[C@H](NCCO)C(=O)O)c1ccc2c(c1)CCCC2 | 2
71 | Cc1noc(C)c1CN1C[C@@H]2Oc3cc(F)ccc3C(=O)N(C)[C@@H]2C1 | 97
72 | CCN(CC(=O)Nc1ccc2c(c1)OCCO2)C(=O)CCc1c(C)noc1Cl | 5
73 | COCCNc1nc(-c2ccccc2OC)c2c(N)n(-c3ccc(F)cc3)nc2n1 | -5
74 | C[C@H]1CN(Cc2ccccc2)CC2(CCN(C(=O)N(C)C)CC2)O1 | 10
75 | c1cc2c(cc1[C@H]1NCCCCCCO1)OCO2 | -5
76 | CCN(C(=O)[C@H]1CCOC1)c1ccc(C(F)(F)F)cc1 | 5
77 | Cc1cc(=O)[nH]c(-n2nc(C3CC3)cc2NC(=O)c2ccc(C(C)(C)C)cc2)n1 | 52
78 | Cc1cc(C)cc(CN2CCCN(c3ccc(C)cc3NC(=O)Cc3ccc(F)cc3)C2=O)c1 | 13

Row | SMILES | % Inhibition [%]
79 | COc1cc(CC2CN(C(=O)c3cscn3)C2)cc(OC)c1 | 3
80 | COc1ccc(N2CCN(c3nc(-c4ccccc4)cs3)CC2)cc1 | 0
81 | Cc1nsc2ncc(C(=O)N3CCC(C)CC3)c(N3CCC(C(=O)Nc4cc(F)ccc4F)CC3)c12 | 44
82 | CC(C)(C)n1ncc2c1NC(=O)C[C@@H]2c1c(F)cccc1Cl | -19
83 | COc1ccc(-n2ncc3c(N)c4c(nc32)CCCC4=O)cc1 | 11
84 | CN(C(=O)CN(CCO)c1ccc(Br)cc1)C1CC1 | 2
85 | c1cc([C@@H]2CN(Cc3noc(C4CC4)n3)CCO2)cs1 | 7
86 | COCc1cc2nn(CC(=O)Nc3ccc(F)c(F)c3)c(=O)n2c(-c2ccccc2)n1 | -15
87 | Cc1cccc([C@@H](NC(=O)Nc2ncco2)C(F)(F)F)c1 | -15
88 | COc1ccc(NC(=O)CCC(=O)N2CCc3ccccc3C2)cc1 | 6
89 | C[C@H](NC(=O)c1ccco1)c1cc2c(cc1Br)OCCCO2 | -9
90 | NC(=O)[C@H]1CCCN(c2ccnc(C(=O)NCc3ccccc3)c2)C1 | 4
91 | Cc1ccc(CNC(=O)[C@@H](C)C2CCOCC2)cc1C | 7
92 | CO/C(=N/C(=O)c1cccc(OC)c1)N[C@H]1CCCc2ccccc21 | -9
93 | FC(F)(F)C1CN(c2nc(-c3ccccn3)nc3c2CCC3)C1 | 54
94 | O=C(NC1CC1C1CCCCC1)N1CCS(=O)(=O)CC1 (configuration not stated) | -4
95 | Cc1cc(NS(=O)(=O)c2cccs2)n(-c2ccncc2)n1 | 9
96 | Cc1cc2n(n1)C(C(F)(F)F)CCN2C(=O)C(C)N1C(=O)C2CCCCC2C1=O (configuration not stated) | 4
97 | COc1ccc(CNCCC2C(C)CN(C)C(C)C2Cc2ccccc2)cc1 (configuration not stated) | 66
98 | Cn1c(=O)c2sc(N3CCCC3)nc2n(CC(=O)NC2CCCC2)c1=O | 4
99 | Cc1ccc(F)cc1S(=O)(=O)N1CC[C@]2(CCN(c3cccnc3)C2)C1 | -20
100 | O=C(Nc1cc(N2CCCS2(=O)=O)ccc1O)c1cccc(Oc2cccc(C(F)(F)F)c2)c1 | 97
101 | CCCN(CCC)CCN1C(=O)[C@@H]2C(C(=O)Nc3cc(Cl)cc(Cl)c3)[C@@H]3C=C[C@]2(O3)C1C(=O)NC1CCCCC1 (some centres not stated) | 50
102 | N#Cc1cc(N2CCc3ccccc3C2)nc2ccccc12 | 8
